Assay outcomes (PubChem BioAssay)
The full list was thinned out, with hits kept by preference.
D1 mod = D1 dopamine receptor (human) allosteric modulation; P21728; HEK293 D1, CRE-luciferase, dopamine EC30 potentiation; actives deviate in either direction; B-score at 10 µM; 58,000 tested, 5.9% active; AID 641;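 active = luminescence count or its row- and column-corrected plate score outside the 99.7% band of the plate's sample wells, on either side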
hDAT+cocaine = modulates human dopamine transporter uptake under cocaine; Q01959; LLC-PK1 hDAT cells, [14C]-dopamine uptake with cocaine IC80; actives deviate in either direction; B-score at 10 µM; 110,000 tested, 1.3% active;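 active = Z score or B-score, a plate-position-corrected score, falls beyond the plate's 99.7% confidence bounds, in either direction; inactive = both scores lie inside the 99.7% bounds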
Target sequence (Q01959 whole entry, looked up): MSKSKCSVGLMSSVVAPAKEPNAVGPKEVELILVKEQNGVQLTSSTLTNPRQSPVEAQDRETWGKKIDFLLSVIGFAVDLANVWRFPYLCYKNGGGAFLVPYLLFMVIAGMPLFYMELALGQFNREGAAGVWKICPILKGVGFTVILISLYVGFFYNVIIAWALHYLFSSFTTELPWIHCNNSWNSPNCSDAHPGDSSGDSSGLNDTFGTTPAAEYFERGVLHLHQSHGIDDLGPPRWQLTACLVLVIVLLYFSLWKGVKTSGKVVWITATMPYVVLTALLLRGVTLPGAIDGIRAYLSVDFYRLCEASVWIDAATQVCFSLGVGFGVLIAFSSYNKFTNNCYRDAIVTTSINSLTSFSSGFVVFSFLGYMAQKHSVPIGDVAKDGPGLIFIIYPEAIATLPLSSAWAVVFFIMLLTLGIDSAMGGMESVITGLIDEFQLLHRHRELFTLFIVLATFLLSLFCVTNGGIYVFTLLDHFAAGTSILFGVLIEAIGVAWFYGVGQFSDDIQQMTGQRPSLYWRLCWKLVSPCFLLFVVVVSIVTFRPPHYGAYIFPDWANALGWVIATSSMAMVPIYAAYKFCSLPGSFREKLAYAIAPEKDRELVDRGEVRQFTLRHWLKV
EphB4 ephrin blk = blocks human EphB4 binding to ephrin-B2 | EphB4 LBD / TNYL-RAW-Alexa532 peptide, fluorescence polarization | 97,000 tested, 0.15% active | P54760 | inhibition, % at 7 µM;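 active = inhibition above the screen-wide mean inhibition plus 3 SD, cut at about 15% in these data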
Numbers stand for hits.

`COc1ccc(CCn2c(C)cc(C(=O)CSc3nnc(N)s3)c2C)cc1` gave D1 mod inactive and EphB4 ephrin blk 16.
For COc1ccc(C(=O)c2ccc(Cl)cc2Cl)cc1 the results were hDAT+cocaine inactive and EphB4 ephrin blk inactive.
For Cc1cccc(-n2ccnc2SCC(=O)Nc2ccc3c(c2)OCCO3)c1 the results were D1 mod inactive, hDAT+cocaine 1.8 and EphB4 ephrin blk inactive.
`CCOC(=O)c1c(-c2cccs2)csc1NC(=O)CNCCN1CCOCC1` gave hDAT+cocaine inactive and EphB4 ephrin blk inactive.
CCOC(=O)c1ccc2nc(NC(=O)c3ccco3)sc2c1 was read as D1 mod -4.8, hDAT+cocaine inactive and EphB4 ephrin blk inactive.
Screening COc1ccc(NC(=O)CCOc2ccccc2)cc1 returned hDAT+cocaine inactive and EphB4 ephrin blk inactive.
`Clc1ccccc1-c1nn2c(-c3ccccn3)nnc2s1` gave hDAT+cocaine inactive.
Screening O=C(c1oc2ccccc2c1CSCc1ccccc1)N1CCN(c2ncccn2)CC1 returned D1 mod inactive, hDAT+cocaine inactive and EphB4 ephrin blk inactive.
For Cc1cc(C)n(C(C[N+](=O)[O-])c2ccc(Cl)cc2)n1 (stereo unspecified) the results were hDAT+cocaine inactive and EphB4 ephrin blk inactive.
CCCCN(C)CCCNC(=O)c1cccc(N2CCCC2=O)c1 was read as D1 mod -5.8, hDAT+cocaine inactive and EphB4 ephrin blk inactive.
Screening CC1=CC(C)(C)N(C(=O)C(C)N2C(=O)c3ccccc3C2=O)c2ccc(C)cc21 (stereo unspecified) returned hDAT+cocaine inactive and EphB4 ephrin blk inactive.
For O=C(/C=C/c1ccc(Cl)cc1)NCCN1CCOCC1 the results were hDAT+cocaine -7.8 and EphB4 ephrin blk inactive.
COc1ccc(OC)c(NC(=O)c2ccccc2OC(C)=O)c1 was read as hDAT+cocaine inactive.
`Nc1cc(=O)nc(SCC(=O)NCc2ccccc2)n1CCc1ccccc1` gave hDAT+cocaine -5.07 and EphB4 ephrin blk inactive.
For c1ccc(-c2nc(N3CCOCC3)c3ccccc3n2)nc1 the results were D1 mod inactive, hDAT+cocaine inactive and EphB4 ephrin blk inactive.
`COc1ccc(OC)c(C(=O)CSc2nnc(Cc3cccs3)n2CCc2ccccc2)c1` gave hDAT+cocaine inactive and EphB4 ephrin blk inactive.
For COc1ccccc1CNS(=O)(=O)c1c(C)[nH]c(=O)[nH]c1=O the results were hDAT+cocaine inactive and EphB4 ephrin blk inactive.
`C#Cc1ccc([C@H]2C=C(C(=O)N3CCN(Cc4ccccc4)CC3)O[C@@H](OCC)[C@@H]2CCCO)cc1` gave hDAT+cocaine 2.7.
Screening CC(/C=N\NC(=O)Cn1c(C)nc2ccccc21)=C\c1ccccc1 returned EphB4 ephrin blk inactive.
`Cn1cccc1Cc1nnc(SCC(=O)Nc2ccc(F)cc2)n1CCc1ccccc1` gave D1 mod inactive and hDAT+cocaine inactive.
For COc1ccc(S(=O)(=O)NC(C)C(=O)Nc2ccccc2C(F)(F)F)cc1 (stereo unspecified) the results were hDAT+cocaine -1.7 and EphB4 ephrin blk inactive.
COc1ccc(-c2ccc(=O)n(CC(=O)NCc3ccco3)n2)cc1 was read as D1 mod inactive, hDAT+cocaine inactive and EphB4 ephrin blk inactive.
`Cc1ccc(-n2c(SCC(N)=O)nc3c([nH]c4ccccc43)c2=O)cc1` gave D1 mod -4.1 and hDAT+cocaine inactive.
Screening CC1CCCC(C)N1CC(C)(C)NS(=O)(=O)c1ccc(Cl)cc1 (stereo unspecified) returned hDAT+cocaine inactive and EphB4 ephrin blk inactive.
Screening COc1ccc(CNS(=O)(=O)c2cc(OCC(N)=O)c(C)cc2Cl)cc1 returned hDAT+cocaine inactive and EphB4 ephrin blk inactive.
Screening COc1cccc(-c2nc(CS(=O)CC(=O)NCc3ccccc3Cl)c(C)o2)c1 (stereo unspecified) returned D1 mod inactive, hDAT+cocaine inactive and EphB4 ephrin blk inactive.
Screening O=C(c1cc2sccc2n1Cc1ccccc1)N1CCN(c2nc3ccccc3s2)CC1 returned hDAT+cocaine inactive and EphB4 ephrin blk inactive.
For O=C(Nc1ccc(NC(=O)C2CCCCC2)cn1)c1ccco1 the results were D1 mod -3.24, hDAT+cocaine inactive and EphB4 ephrin blk inactive.
Screening CCCc1c(C(=O)OCC)[nH]c2c1C(=O)CCC2 returned D1 mod inactive, hDAT+cocaine inactive and EphB4 ephrin blk inactive.
`CCOc1ccc(-c2nc(-c3ccc(OC)c(OC)c3)no2)cc1OCC` gave D1 mod inactive, hDAT+cocaine inactive and EphB4 ephrin blk inactive.
O=C(NCCc1ccccc1)NC1CCCCC1 was read as D1 mod -2.5, hDAT+cocaine inactive and EphB4 ephrin blk inactive.
